The results in this text go back to PubChem BioAssay AID2417 (National Center for Advancing Translational Sciences (NCATS), 2010).

Hit rate of the full screen: of about 140,000 compounds, about 4,300 (3.1%) were called active. Not shown: some 21% with an inconclusive outcome. The sample as a whole holds a higher share of actives than the screen did. A number with no mark means an inactive call.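 Rule for the calls: active = readout at or below -70, meaning at least 70% loss of cells showing the perinucleolar compartment, a nuclear body marking cancer cells; inconclusive = readout between -30 and a set limit; inactive = the rest.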

A short description of this assay: High Content Assay for Compounds that inhibit the Assembly of the Perinucleolar Compartment. The following applies: PC3M PTB-GFP, PNC prevalence imaging, 16 h; at 10 µM; hits give low values. From the text: High Content Assay for Compounds that inhibit the Assembly of the Perinucleolar Compartment NIH Chemical Genomics Center [NCGC] NIH Molecular Libraries Probe Centers Network [MLPCN] MLPCN Grant: MH082371-01A2 Assay Submitter (PI): Sui Huang, Northwestern University, Feinberg School of Medicine, Cell and Molecular Biology, Chicago, Illinois. The perinucleolar compartment (PNC) is a non-membrane-bound nuclear subdomain that is associated with but structurally distinct from the nucleolus. The PNC is a heritable trait, in which the number of PNCs per cell in daughter cells often mimics that of their mother cells. The PNC is heterogeneous in shape, is stable through interphase, disassembles during mitosis, and reassembles in early G1. The PNC is concentrated with newly synthesized RNA polymerase III (pol III) RNAs (MRP RNA, RNAse P H1 RNA, hY RNAs[hY1, 2, 5], Alu RNA, and SRP [7SL] RNA) and RNA binding proteins (nucleolin, PTB, CUG-BP, KSRP, Raver1, Raver2, and Rod). […] Extensive in vitro studies have shown that the PNC is unique to tumor cells and preferentially forms in tumor cells derived from solid tissues. Examination of cancer cell lines from various origins and malignant capacities has shown that PNC prevalence correlates with the malignancy of tumors and has the potential to be developed as a pan-cancer prognostic marker. […] Although the PNC is associated with a DNA locus and a handful of components have been identified, much remains to be investigated regarding the structure and function of the PNC and its mechanistic link to cancer. We have previously shown that PNC prevalence reduction is a valid strategy to identify compounds that can be used to study the structure and function of the PNC. It is necessary, however, to create a screening platform that is able to test a large number of compounds in an automated fashion. Here we report the development and robustness of an automated whole-cell phenotypic image-based screening assay that is capable of identifying such compounds.
PNC High Content Imaging Assay Procedure: 1. Cells at a density of 75-90% confluency in T175 flasks were harvested using 7 ml TrypLE Express cell dissociation reagent. After dissociation (5 minutes room temperature incubation) 10 ml of complete media was added to the TrypLE/cell suspension. The liquid was transferred to a 50 ml Conical tube and cells were pelleted at 1000 RPM for 5 min. Supernatant was removed and cells were resuspended to a final density of 150-200 cells/ul in complete media. 2. Cells were plated in 5 ul volume (750-1000 cells/well) into 1536 well Black uclear Aurora Low Base plates and allowed to recover and adhere at 37 C in a humidified 5% CO2 incubator for 4 hours. 3. After 4 hour incubation, compound libraries (23 nl of […] in columns 5-48) were transferred to the plates in duplicate using a 1536 well pintool. Camptothecin positive control (59 uM final) was added to column 2 and 1:3 dilutions of camptothecin was added to column 3. DMSO negative controls were present in columns 1 and 4. 4. After a 16 hour incubation in the 37 C incubator, cells were fixed by the addition of 4 ul of 6% EM grade paraformaldehyde (containing 0.1% triton X 100) directly to the cells. The plates were incubated at room temperature for 20 minutes. The liquid was removed using a 32 channel Kalypsys aspirator and the fixed cells were washed twice with 5 ul PBS followed by a final addition of 5 ul PBS containing 1 ug/ml Hoechst 33342. 5. Fixed plates were sealed and sotred at 4C until imaged. 6. Plates were imaged on an InCell 1000 automated microscope using a 20 x objective, a standard FITC filter set, no camera binning, and an exposure time of ~100-150 msec/well. 7. Data analysis. PNC prevalence was determined using the Multitarget analysis module from InCell Workstation software (V3.5 ) and analysis was run on a quad core workstation using the Incell Developer Toolbox (V1.7). […]
`CC1(C)C(=O)Nc2ccccc2N1C(=O)COC(=O)Cn1cnc2ccccc2c1=O`: the activity change (PNC), negative = inhibition is -28.4%.

As to `CCCCNc1nc2c(c(=O)n(C)c(=O)n2C)n1Cc1cccc(OC)c1`, the activity change (PNC), negative = inhibition was -17.3%. Consider `Cc1ccc(S(=O)(=O)N(C)C)cc1NC(=O)/C=C/c1cccs1`, for which the activity change (PNC), negative = inhibition was -119% (active). The same measure for `CCCSc1nc2[nH]ncc2c(=O)[nH]1`: 26.1%; for `O=C(Nc1cn(-c2ccccc2)nc1-c1ccccc1)c1ccccc1`: 22.3%. Turning to `Cc1noc(COc2ccccc2OCC(O)CNC(C)(C)C)n1` (configuration not stated), the activity change (PNC), negative = inhibition is -3.16%. The same measure for `COCCCn1c2nc3ccccc3nc2c2c(=O)n(Cc3ccc(Cl)cc3)c(C)nc21`: 39.8%. Take `Cc1nc2sc(C(=O)c3ccccc3)c(N)c2c2c1CCCC2`: the activity change (PNC), negative = inhibition is 7.19%. The same measure for `COc1ccc(C2CC(c3ccccc3)=NN2C(=O)c2ccc(Cl)c([N+](=O)[O-])c2)cc1` (configuration not stated): 27.8%; for `Cc1ccc2[nH]c(=O)c(CC=C(Cl)Cl)c(C)c2c1`: 8.75%; for `CC(C)C(=O)NC(=S)Nc1ccccc1F`: 28.8%. Take `CCOc1ccc2[nH]c(=O)c(CN(Cc3nnnn3Cc3ccccc3)CC3CCCO3)cc2c1` (configuration not stated): the activity change (PNC), negative = inhibition was -2.29%. For `N/C(=N\OC(=O)CC1CCCCC1)c1ccccc1` the value was -25.3%. For `Cc1ccc(S(=O)(=O)NC(C)C(=O)Nc2ccccc2C(=O)N2CCCC2)cc1` (configuration not stated) the value was 12.1%. As for `O=C(Nc1cccc(S(=O)(=O)N2CCCCC2)c1)c1ccc2c(c1)OCO2`, the activity change (PNC), negative = inhibition was -20.4%.

For `O=C(OCC(=O)c1c[nH]c2ccccc12)c1cccc(O)c1`, the activity change (PNC), negative = inhibition is 49.4%. As for `Cc1ccc(S(=O)(=O)NCc2csc(C)n2)c(C)c1`, the activity change (PNC), negative = inhibition was 36.5%. For `Cc1cccc2cc3c(N)c(C(=O)N4CCCc5ccccc54)sc3nc12` the value was -97.5% (active); for `CN(C)CCNC(=O)Nc1cccc(Cl)c1Cl`, 17.8%; for `CC(C)N1C(=O)N(c2ccccc2)C(C)(O)CC1(C)C` (configuration not stated), -24.7%. The same measure for `OC(COc1ccc2ccccc2c1)CN1CCOCC1` (configuration not stated): 13%. With `Cc1cc(Cl)c(S(=O)(=O)Nc2ccc3c(c2)OCCO3)cc1OCC(N)=O`, the activity change (PNC), negative = inhibition is -121% (active). The same measure for `COc1ccc(/C(C)=N/Nc2cc(C(F)(F)F)ccc2Cl)c(OC)c1`: -13.2%; for `COc1ccc(-c2ccc(Nc3ccc(S(=O)(=O)N4CCCC4)cc3)nn2)cc1OC`: 7.04%; for `O=C(C/C(=N\NC(=O)c1ccccc1Br)C(F)(F)F)c1cccs1`: -25.7%.

Turning to `COCCNC(=O)C(c1ccc(C)o1)N(Cc1ccccc1)C(=O)Cn1nnc2ccccc21` (configuration not stated), the activity change (PNC), negative = inhibition was -83.4% (active). In the case of `Fc1ccc2c(c1)C(c1cccnc1)=NNC(c1cccs1)=N2`, the activity change (PNC), negative = inhibition was 17.9%.

Take `O=C(/C=C/c1cnc2ccccc2n1)NC1CCCCCC1`: the activity change (PNC), negative = inhibition was -24.3%. Regarding `OCCNCCOc1ccc(Cl)c(Cl)c1`, the activity change (PNC), negative = inhibition was 32.5%. For `Cc1ccc(C(=O)c2c(NC(=O)c3ccncc3)sc3c2CCCC3)cc1` the value was -86.2% (active); for `CC(C)(C)NC(=O)C(=O)NCc1ccncc1`, -17.6%.

In the case of `COc1ccc(S(=O)(=O)N2CCC(C(=O)N3CCc4ccccc4C3)CC2)cc1OC`, the activity change (PNC), negative = inhibition was -84.1% (active). The same measure for `COc1ccc(-c2csc(NC(=O)COC(=O)c3ccc(Br)o3)n2)cc1`: -8.03%; for `Cc1cc2oc(C(=O)Nc3c(C)n(C)n(-c4ccccc4)c3=O)c(C)c2cc1Cl`: 2.22%. On to `COc1ccccc1C(=O)Nn1c(-c2cccs2)nc2ccccc2c1=O`, for which the activity change (PNC), negative = inhibition is -26.6%.

For the molecule `CCOC(=O)c1nnn(-c2nonc2-n2cccc2)c1CN1CCC(C(=O)OCC)CC1`, the activity change (PNC), negative = inhibition was 10.9%. The same measure for `O=[N+]([O-])c1cccc(S(=O)(=O)N2CCCCCC2)c1`: -7.16%. Turning to `CCOc1ccc2nc(C(=O)N3CCCC(C)C3)sc2c1` (configuration not stated), the activity change (PNC), negative = inhibition was 6.06%. The same measure for `O=C(NC1=NCCS1)[C@H](Cc1ccccc1)N1C(=O)c2ccccc2C1=O`: 5.11%; for `Cc1c(C2=CCN(S(=O)(=O)c3ccc(Cl)cc3)CC2)c2ccccc2n1C`: 30.7%; for `CCn1c(NC(=O)c2nn(C)cc2Br)nc2ccccc21`: -114% (active).

Take `CC1Cc2ccccc2N1C(=O)CSc1nnc(-c2ccc(S(=O)(=O)N3CCCC3)cc2)n1C` (configuration not stated): the activity change (PNC), negative = inhibition was -4.26%. With `O=C(Cc1ccccc1)NC(=S)Nc1ccc(N2CCCCC2)cc1`, the activity change (PNC), negative = inhibition is -26.1%.

`COC(=O)c1ccc(CSc2ccccc2C)o1`: the activity change (PNC), negative = inhibition was -112% (active). For the molecule `C=C(C)c1cccc(C(C)(C)NC(=O)NC2CCCC2)c1`, the activity change (PNC), negative = inhibition is 24%.

Take `CCOC(=O)C1CCN(Cc2coc3ccc(Cl)cc3c2=O)CC1`: the activity change (PNC), negative = inhibition was -80.9% (active). As for `CCC(=O)Nc1c(C)n[nH]c1C`, the activity change (PNC), negative = inhibition was 0.725%.
